Assay in all cases: protein-binding microarray (PBM); PBM: ~300 nM protein, 6 mM HEPES pH 7.8, 80 mM KCl, 0.5 mM EDTA, 0.5 mM EGTA, 6% glycerol, 35 ng/ul poly-dIdC, 1% milk, 1 h, room temperature; Ap Aiptasia and Nv Nematostella (sea anemones) / Co Capsaspora / Aq Amphimedon (sponge) / Dm Drosophila / Hu human; RHD is the Rel homology domain; high values mean tight binding
What all share (settings): dsDNA, one strand shown

In one experiment the target is T1, GST-Ap-NF-kB RHD (Exaiptasia pallida (Aiptasia), UniProt A0A913YAJ5 2-422).
T1 sequence: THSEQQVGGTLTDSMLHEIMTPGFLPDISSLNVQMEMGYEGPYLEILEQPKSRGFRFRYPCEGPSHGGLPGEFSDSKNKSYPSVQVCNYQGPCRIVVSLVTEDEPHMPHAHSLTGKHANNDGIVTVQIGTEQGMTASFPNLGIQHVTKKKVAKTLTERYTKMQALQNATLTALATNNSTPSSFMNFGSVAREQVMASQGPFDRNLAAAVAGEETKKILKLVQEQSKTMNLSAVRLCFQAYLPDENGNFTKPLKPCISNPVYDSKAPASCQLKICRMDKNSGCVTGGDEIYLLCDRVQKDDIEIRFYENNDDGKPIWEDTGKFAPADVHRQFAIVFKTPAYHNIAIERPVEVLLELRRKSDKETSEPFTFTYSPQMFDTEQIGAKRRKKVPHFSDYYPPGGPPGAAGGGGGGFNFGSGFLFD

The target of experiment [1] is T2, GST-Nv-NF-kB (Cys allele) (Nematostella vectensis, UniProt E5G601 2-411).
T2 sequence: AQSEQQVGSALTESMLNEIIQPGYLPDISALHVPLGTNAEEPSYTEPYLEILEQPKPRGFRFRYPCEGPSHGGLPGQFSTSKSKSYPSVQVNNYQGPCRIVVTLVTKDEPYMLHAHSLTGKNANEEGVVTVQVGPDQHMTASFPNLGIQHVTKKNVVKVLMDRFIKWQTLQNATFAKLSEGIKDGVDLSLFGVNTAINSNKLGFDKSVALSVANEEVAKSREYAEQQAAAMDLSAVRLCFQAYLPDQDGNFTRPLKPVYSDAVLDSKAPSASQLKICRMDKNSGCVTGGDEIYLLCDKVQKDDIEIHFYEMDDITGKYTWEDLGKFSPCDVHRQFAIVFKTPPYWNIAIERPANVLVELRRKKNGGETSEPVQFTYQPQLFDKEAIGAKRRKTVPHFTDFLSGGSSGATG

Experiment [2] concerns the target T3, GST-Nv-NF-kB (Ser allele) (Nematostella vectensis, UniProt A7UNT2 2-411).
T3 sequence: T2 sequence with Q21R, C66S, S207N, E215Q, V217A, E225K, A268E, D399E

The next experiment deals with T4, GST-Co-NF-kB (Capsaspora owczarzaki, UniProt F1ARL5 200-546).
T4 sequence: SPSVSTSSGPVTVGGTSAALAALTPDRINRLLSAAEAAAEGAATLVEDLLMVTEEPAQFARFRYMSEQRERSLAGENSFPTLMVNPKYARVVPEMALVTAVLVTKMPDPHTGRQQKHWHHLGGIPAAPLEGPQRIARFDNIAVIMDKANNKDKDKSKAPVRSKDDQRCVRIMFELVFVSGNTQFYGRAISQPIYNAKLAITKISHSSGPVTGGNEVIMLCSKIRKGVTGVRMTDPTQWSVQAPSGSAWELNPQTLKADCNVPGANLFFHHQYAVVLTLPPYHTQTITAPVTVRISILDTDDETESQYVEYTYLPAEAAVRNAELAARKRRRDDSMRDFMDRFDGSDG

Another experiment has as its target T5, GST-Dm-Relish (Drosophila melanogaster, UniProt Q94527 99-473).
T5 sequence: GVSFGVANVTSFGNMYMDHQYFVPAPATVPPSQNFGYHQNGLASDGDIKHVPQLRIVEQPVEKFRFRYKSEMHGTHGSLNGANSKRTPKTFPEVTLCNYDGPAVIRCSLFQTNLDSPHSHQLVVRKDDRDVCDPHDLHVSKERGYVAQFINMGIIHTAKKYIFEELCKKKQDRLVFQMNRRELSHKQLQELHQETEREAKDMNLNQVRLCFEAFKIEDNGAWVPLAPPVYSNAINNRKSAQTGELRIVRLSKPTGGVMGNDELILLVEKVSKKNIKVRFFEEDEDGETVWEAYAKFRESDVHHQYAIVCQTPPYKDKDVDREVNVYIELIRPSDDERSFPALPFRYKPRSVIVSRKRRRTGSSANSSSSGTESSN

In the next experiment the target is T6, GST-Aq-NF-kB (Amphimedon queenslandica, UniProt A9Y5G7 2-389).
T6 sequence: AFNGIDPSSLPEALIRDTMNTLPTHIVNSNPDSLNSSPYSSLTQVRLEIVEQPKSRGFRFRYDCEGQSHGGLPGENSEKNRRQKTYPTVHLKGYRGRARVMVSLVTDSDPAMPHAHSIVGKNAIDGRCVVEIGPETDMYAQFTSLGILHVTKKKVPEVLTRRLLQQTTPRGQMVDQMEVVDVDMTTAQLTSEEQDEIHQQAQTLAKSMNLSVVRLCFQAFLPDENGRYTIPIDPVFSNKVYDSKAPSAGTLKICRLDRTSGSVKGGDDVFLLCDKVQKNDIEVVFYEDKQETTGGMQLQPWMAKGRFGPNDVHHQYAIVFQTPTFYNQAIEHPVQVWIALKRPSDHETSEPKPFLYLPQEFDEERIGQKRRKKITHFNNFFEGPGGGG

The next experiment addresses GST-Hu-p50 (Homo sapiens, UniProt P19838 7-356).

Where a chain is given by its changes, count along the chain named.

Sequence of GST-Hu-p50 (P19838 7-356): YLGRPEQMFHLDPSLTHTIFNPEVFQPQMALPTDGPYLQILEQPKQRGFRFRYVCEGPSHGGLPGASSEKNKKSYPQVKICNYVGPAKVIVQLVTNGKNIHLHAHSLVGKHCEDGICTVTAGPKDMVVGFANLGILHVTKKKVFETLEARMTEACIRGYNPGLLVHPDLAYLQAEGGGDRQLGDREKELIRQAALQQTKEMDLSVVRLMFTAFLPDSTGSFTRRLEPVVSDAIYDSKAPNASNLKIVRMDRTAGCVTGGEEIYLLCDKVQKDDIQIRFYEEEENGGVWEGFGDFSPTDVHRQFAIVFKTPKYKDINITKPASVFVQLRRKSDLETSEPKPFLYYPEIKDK

For the sequence “CCGATTAACATCAGGGGATTCTATGATGTTAATCGGGTCTTGATTCGCTTGACGCTGCTG”, the binding signal was 8.9 z-score with GST-Ap-NF-kB RHD; 9.25 z-score in experiment [1]; 11.1 z-score in experiment [2]; 3.26 z-score in the experiment with GST-Co-NF-kB; 7.72 z-score with GST-Dm-Relish; 6.2 z-score in the experiment with GST-Aq-NF-kB. The sequence further registered a binding signal with GST-Hu-p50 of 6.98 z-score.

Regarding “CCGATTAACATCATTCCCGGGAATGATGTTAATCGGGTCTTGATTCGCTTGACGCTGCTG”, the binding signal with GST-Ap-NF-kB RHD worked out at 2.49 z-score; in experiment [1], 4.09 z-score; in experiment [2], 3.45 z-score; in the experiment with GST-Co-NF-kB it was 5.77 z-score; in the experiment with GST-Dm-Relish, 1.81 z-score; with GST-Aq-NF-kB, 3.95 z-score. Further, in the experiment with GST-Hu-p50, the binding signal was found to be 2.31 z-score.

Take “CCGATTAACATCAAGACTTCCCCTGATGTTAATCGGGTCTTGATTCGCTTGACGCTGCTG”: the binding signal was determined as 6.45 z-score in the experiment with GST-Ap-NF-kB RHD; 7.56 z-score in experiment [1]; 7.93 z-score in experiment [2]; 5.12 z-score with GST-Co-NF-kB; 7.71 z-score in the experiment with GST-Dm-Relish; 6.38 z-score with GST-Aq-NF-kB. In the experiment with GST-Hu-p50, the binding signal was 5.95 z-score.

“CCGATTAACATCAAAGAATCCCCTGATGTTAATCGGGTCTTGATTCGCTTGACGCTGCTG”: the binding signal was 8.71 z-score with GST-Ap-NF-kB RHD; 9.68 z-score in experiment [1]; 11.8 z-score in experiment [2]; 4.06 z-score in the experiment with GST-Co-NF-kB; 9.1 z-score with GST-Dm-Relish; 6.89 z-score with GST-Aq-NF-kB. The sequence also displayed a binding signal with GST-Hu-p50 of 7.06 z-score.

As for “CCGATTAACATCAGGGGGATAAATGATGTTAATCGGGTCTTGATTCGCTTGACGCTGCTG”, the binding signal was found to be 5.25 z-score in the experiment with GST-Ap-NF-kB RHD; 5.54 z-score in experiment [1]; 5.46 z-score in experiment [2]; 7.85 z-score with GST-Co-NF-kB; 3.78 z-score in the experiment with GST-Dm-Relish; 4.4 z-score in the experiment with GST-Aq-NF-kB. The binding signal in the experiment with GST-Hu-p50 came out at 4.82 z-score.

Turning to “CCGATTAACATCACAAAAACCCCTGATGTTAATCGGGTCTTGATTCGCTTGACGCTGCTG”, the binding signal in the experiment with GST-Ap-NF-kB RHD was found to be 7.23 z-score; in experiment [1] it was 7.23 z-score; in experiment [2], 6.81 z-score; with GST-Co-NF-kB, 2.92 z-score; with GST-Dm-Relish, 8.1 z-score; with GST-Aq-NF-kB, 6.48 z-score. This sequence also displayed a binding signal in the experiment with GST-Hu-p50 of 6.99 z-score.

In the case of “CCGATTAACATCAGGGGAAAGAATGATGTTAATCGGGTCTTGATTCGCTTGACGCTGCTG”, the binding signal in the experiment with GST-Ap-NF-kB RHD turned out to be 4.95 z-score; in experiment [1], 6.07 z-score; in experiment [2], 8.18 z-score; with GST-Co-NF-kB, 8.25 z-score; in the experiment with GST-Dm-Relish, 3.01 z-score; in the experiment with GST-Aq-NF-kB, 4.87 z-score. Besides, the binding signal with GST-Hu-p50 is 5.05 z-score.

As for “CCGATTAACATCACAAACCCCCCTGATGTTAATCGGGTCTTGATTCGCTTGACGCTGCTG”, the binding signal with GST-Ap-NF-kB RHD amounted to 6.66 z-score; in experiment [1] it was 4.96 z-score; in experiment [2] it was 6.4 z-score; in the experiment with GST-Co-NF-kB, 3.99 z-score; with GST-Dm-Relish, 7.41 z-score; with GST-Aq-NF-kB, 5.34 z-score. The sequence further showed a binding signal in the experiment with GST-Hu-p50 of 6.08 z-score.

As to “CCGATTAACATCAAAAAGTCCCGTGATGTTAATCGGGTCTTGATTCGCTTGACGCTGCTG”, the binding signal was found to be 7.34 z-score in the experiment with GST-Ap-NF-kB RHD; 9.76 z-score in experiment [1]; 8.57 z-score in experiment [2]; 2.47 z-score with GST-Co-NF-kB; 9 z-score with GST-Dm-Relish; 8.05 z-score with GST-Aq-NF-kB. The sequence further yielded a binding signal with GST-Hu-p50 of 6.44 z-score.

On to “CCGATTAACATCAGGGAATTGCATGATGTTAATCGGGTCTTGATTCGCTTGACGCTGCTG”, for which the binding signal in the experiment with GST-Ap-NF-kB RHD is 2.48 z-score; in experiment [1] it was 4.23 z-score; in experiment [2] it was 4.1 z-score; with GST-Co-NF-kB, 2.6 z-score; with GST-Dm-Relish it was 1.11 z-score; with GST-Aq-NF-kB, 3.49 z-score. In the experiment with GST-Hu-p50, the binding signal was found to be 3.1 z-score.

Regarding “CCGATTAACATCAAAATATCCCCTGATGTTAATCGGGTCTTGATTCGCTTGACGCTGCTG”, the binding signal turned out to be 8.8 z-score in the experiment with GST-Ap-NF-kB RHD; 9.37 z-score in experiment [1]; 11 z-score in experiment [2]; 5.38 z-score with GST-Co-NF-kB; 8.53 z-score with GST-Dm-Relish; 7.25 z-score with GST-Aq-NF-kB. This sequence also registered a binding signal with GST-Hu-p50 of 7.09 z-score.

Regarding “CCGATTAACATCAGGAGCCCCCCTGATGTTAATCGGGTCTTGATTCGCTTGACGCTGCTG”, the binding signal with GST-Ap-NF-kB RHD amounted to 5.02 z-score; in experiment [1], 3.27 z-score; in experiment [2], 2.66 z-score; with GST-Co-NF-kB it was 2.66 z-score; in the experiment with GST-Dm-Relish it was 6.02 z-score; in the experiment with GST-Aq-NF-kB, 5.04 z-score. Moreover, the binding signal in the experiment with GST-Hu-p50 was determined as 4.41 z-score.

Turning to “CCGATTAACATCAGGGGGTCCACTGATGTTAATCGGGTCTTGATTCGCTTGACGCTGCTG”, the binding signal with GST-Ap-NF-kB RHD is 4.33 z-score; in experiment [1] it was 2.44 z-score; in experiment [2], 2.96 z-score; with GST-Co-NF-kB, 1.99 z-score; with GST-Dm-Relish, 7.96 z-score; in the experiment with GST-Aq-NF-kB, 4.83 z-score. Moreover, the binding signal with GST-Hu-p50 came out at 3.28 z-score.
